# An excerpt weighted towards active compounds, which were near 0.76% of everything screened.
# PrP UTR inh – inhibition of PrP 5' UTR reporter expression; cell-based PrP 5' UTR mRNA reporter, plate reader; inhibition, % (concentration not given with the values); 340,000 tested, 0.35% active; AID 488862, 2010; in the data active means inhibition above about 52%
# UGM FP inh – M. tuberculosis UGM enzyme inhibitors, primary screen, biochemical, fluorescence polarization, single point. 320,000 tested, 0.06% active. inhibition, % at 10 µM. AID 504406, 2011. purified UGM, fluorescence polarization probe displacement; in the data active means inhibition above about 10%, passing the limit was not always enough
# Target sequence (P9WIQ1 whole entry, looked up): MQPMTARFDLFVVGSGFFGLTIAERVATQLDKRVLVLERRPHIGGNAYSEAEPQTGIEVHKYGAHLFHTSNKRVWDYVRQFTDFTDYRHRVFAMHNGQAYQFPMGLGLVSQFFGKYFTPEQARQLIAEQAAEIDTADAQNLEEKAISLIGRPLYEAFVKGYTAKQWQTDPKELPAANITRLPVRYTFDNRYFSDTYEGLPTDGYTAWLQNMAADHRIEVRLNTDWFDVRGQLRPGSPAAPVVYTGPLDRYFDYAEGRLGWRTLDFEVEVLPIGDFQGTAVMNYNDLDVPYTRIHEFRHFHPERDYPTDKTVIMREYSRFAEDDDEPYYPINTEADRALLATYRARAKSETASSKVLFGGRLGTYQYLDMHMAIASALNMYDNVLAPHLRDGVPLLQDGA
# FadD28 binding – inhibitors of FadD28 bisubstrate probe binding, primary screen, biochemical, fluorescence polarization, single point; 360,000 tested, 0.22% active; inhibition, % at 12.5 µM; AID 588549, 2011; in the data active means inhibition above about 8.5%, passing the limit was not always enough
# Rv3671c protease – Rv3671c serine protease inhibitors, primary screen, biochemical, fluorescence polarization, M. tuberculosis H37Rv | P9WHR9 | inhibition, % at 5.96 µM | 320,000 tested, 0.048% active | AID 2606, 2010; in the data active means inhibition above about 38%;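 further: extracellular domain of Rv3671c used as enzyme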
# Mtb bLac sens – beta-lactam sensitization of Mtb H37Rv, H37Rv; M. tuberculosis H37Rv growth with meropenem, percent inhibition; inhibition, % at 25 µM; 330,000 tested, 0.27% active; call rule not given here;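 further: growth measured after seven days incubation then overnight dye step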
# BH1578 lux ind – inducers of Vibrio cholerae quorum light production without autoinducers, primary screen, BH1578 luxS cqsA deficient, single point; V. cholerae BH1578 lux reporter, luminescence, 6 h; activation, % at 18.7 µM; 350,000 tested, 0.16% active; AID 588436, 2011; in the data active means activation mostly above about 9.7%, no sharp cut-off
# A number is an active result; n = inactive; x = not tested or not shown; + = active, no number; ! = not active in a repeat.
SMILES,PrP UTR inh,UGM FP inh,FadD28 binding,Rv3671c protease,Mtb bLac sens,BH1578 lux ind
CCCCCCCCCCCCCCCC(O)C(N)CO (stereo not drawn),n,n,48.7,n,n,n
CN(C(=O)c1cccc(NC(=O)Cc2ccc(NC(=O)C3CCN(C(=O)CCc4ccccc4)CC3)cc2)c1)C1CCCCC1,n,x,n,x,x,n
Cc1ccccc1NC(=O)c1cc(=O)c2ccccc2o1,n,n,n,n,n,n
COc1ccc(OC)c(C(=O)c2coc3ccc(O)cc23)c1,n,n,n,n,n,n
CN1CCN(CCCN2c3ccccc3Sc3ccc(Cl)cc32)CC1,n,n,8.2,n,n,n
CN=c1scc(-c2ccccc2F)n1/N=C/c1ccc(O)c(O)c1O,n,x,9.1,x,x,n
CCCC(C(=O)NC1CCCC1)N(Cc1ccc2c(c1)OCO2)C(=O)c1snc(C(N)=O)c1N (stereo not drawn),n,n,n,n,n,n
CC(NC(=O)COC(=O)/C=C/c1cccc(C(F)(F)F)c1)c1ccccc1 (stereo not drawn),n,n,n,n,n,n
O=C1CC(c2ccccc2)=NN1c1nc(-c2ccccc2)cs1,n,n,n,n,n,n
Cc1cccc(C(=O)N/C(=C\c2ccco2)C(=O)N2CCCC2)c1,n,n,n,n,n,n
COc1ccc(CCNc2cc(N3CCN(C(=O)c4ccc(C)cc4)CC3)ccc2[N+](=O)[O-])cc1OC,x,n,x,43,n,x
Cc1ccc(-c2cc(-c3n[nH]c(=S)n3C)c3ccccc3n2)cc1,n,n,n,n,n,n
O=C(COc1cc2oc(=O)c3c(c2cc1Cl)CCCC3)NCC1CCC(C(=O)O)CC1 (stereo not drawn),n,n,n,n,n,n
Cc1ccc(-c2nc3sc(C#N)c(N)n3c(=O)c2C#N)cc1,n,13,n,n,n,n
CN(C)[C@@H]1C(=O)C(C(N)=O)=C(O)[C@@]2(O)C(=O)C3=C(O)c4c(O)cccc4[C@@](C)(O)C3[C@H](O)C12 (stereo partly drawn),n,n,30.5!,n,n,n
Cc1ccc([N+](=O)[O-])cc1-c1[nH]c(-c2ccc(O)c(O)c2)nc1-c1ccccc1,n,n,12.9,n,n,25.0
CCN(c1ccc(NC(=O)CSc2ccc3c(c2)OCCO3)cc1)C(C)C,n,n,47.2,n,n,n
C=CC[C@@H](CC/C=C/C=C/CC/C=C\[C@@H]1CSC([C@@H]2C[C@@H]2C)=N1)OC,55.9,x,n,n,n,n
CCN1CCN(Cc2ccc(NC(=O)c3cc(NC(=O)c4cc(-c5ccc(OC)cc5)n[nH]4)cc(OC)c3)cc2C(F)(F)F)CC1,n,n,66.7,n,n,n
O=C(CSc1ccc2c(c1)OCCO2)Nc1ccccc1,x,x,n,x,x,n
Cc1[nH]n(-c2ccccc2)c(=O)c1/C=N/NC(=O)c1ccccc1F,n,n,n,n,n,n
COc1cccc(NC(=O)Cn2nnc(-c3ccccc3N)n2)c1,n,n,14.7,n,n,n
CC(C)(C)C(=O)OC[N+](C)(C)CCOC(=O)C(O)(c1ccccc1)C1CCCC1 (stereo not drawn),n,n,n,n,n,n
CC(C)Oc1ccc(Cl)cc1Nc1nc(NCCO)nc(N2CCCC2)n1,n,n,n,n,n,n
COc1ccc(C(=O)c2ccc([N+](=O)[O-])cc2)cc1S(=O)(=O)N1CCC(C(=O)O)CC1,n,n,n,n,n,n
SMILES,PrP UTR inh,UGM FP inh,FadD28 binding,Rv3671c protease,Mtb bLac sens,BH1578 lux ind
O=C(Nc1ccc(Cl)c(Cl)c1)N1CCC(N2CCCCC2)CC1,n,n,n,n,n,+
Cc1cc(NC(=O)C(C)SCC(=O)Nc2nc3c(F)cc(F)cc3s2)no1 (stereo not drawn),n,n,n,n,n,n
CC1=NN(c2nc(-c3ccccc3)cs2)C(=O)C1,n,n,16.3,n,n,n
COc1cc(N2CCCC2)c(OC)cc1/C=C(/C#N)c1ccc(Br)cc1,n,54.8,n,n,n,n
CN(C(=O)c1ccccc1C(=O)OCC(=O)Nc1ccc(OC(F)F)cc1)c1ccccc1,n,n,n,n,n,n
Oc1ccccc1Oc1c(F)c(F)nc(N2CCCC2)c1F,n,n,20.8,n,n,n
CC(C)OCCCn1c(=NC(=O)c2ccncc2)c(C#N)cc2c(=O)n3ccccc3nc21,x,38,n,n,n,n
Cc1ccc(NS(=O)(=O)c2cc([N+](=O)[O-])ccc2NNC(=S)Nc2cc(C)ccc2C)c(C)c1,n,n,n,n,n,n
CCOC(=O)CSC1=C(C#N)C(c2ccc(C)o2)CC(=O)N1 (stereo not drawn),54.6,n,n,n,n,n

# Compound activity deposited in PubChem BioAssay by several laboratories.
